Reference: ChEMBL document CHEMBL3988442, “University of Dundee, Small-Polar-MMV Screening Library” (2021)
For some assays here: Entries with a potency or affinity are not part of this list.

Key:
Parameters in all cases: scale not given: direction of the effect not stated beside the values
[1] = biological target: Protein translocase subunit SecA (Escherichia coli (strain K12)) (UniProt P10408); test: Assay to Identify E. coli SecA ATPase Inhibitors; format: functional; conditions: 30 µM
[2] = biological target: T1, Ubiquitin-activating enzyme e1, putative (Leishmania donovani (strain BPK282A1)) (UniProt E9BSI1); test: Leishmania donovani Ubiquitin Activating Enzyme (LdE1); format: functional; conditions: 30 µM
T1 sequence (whole entry): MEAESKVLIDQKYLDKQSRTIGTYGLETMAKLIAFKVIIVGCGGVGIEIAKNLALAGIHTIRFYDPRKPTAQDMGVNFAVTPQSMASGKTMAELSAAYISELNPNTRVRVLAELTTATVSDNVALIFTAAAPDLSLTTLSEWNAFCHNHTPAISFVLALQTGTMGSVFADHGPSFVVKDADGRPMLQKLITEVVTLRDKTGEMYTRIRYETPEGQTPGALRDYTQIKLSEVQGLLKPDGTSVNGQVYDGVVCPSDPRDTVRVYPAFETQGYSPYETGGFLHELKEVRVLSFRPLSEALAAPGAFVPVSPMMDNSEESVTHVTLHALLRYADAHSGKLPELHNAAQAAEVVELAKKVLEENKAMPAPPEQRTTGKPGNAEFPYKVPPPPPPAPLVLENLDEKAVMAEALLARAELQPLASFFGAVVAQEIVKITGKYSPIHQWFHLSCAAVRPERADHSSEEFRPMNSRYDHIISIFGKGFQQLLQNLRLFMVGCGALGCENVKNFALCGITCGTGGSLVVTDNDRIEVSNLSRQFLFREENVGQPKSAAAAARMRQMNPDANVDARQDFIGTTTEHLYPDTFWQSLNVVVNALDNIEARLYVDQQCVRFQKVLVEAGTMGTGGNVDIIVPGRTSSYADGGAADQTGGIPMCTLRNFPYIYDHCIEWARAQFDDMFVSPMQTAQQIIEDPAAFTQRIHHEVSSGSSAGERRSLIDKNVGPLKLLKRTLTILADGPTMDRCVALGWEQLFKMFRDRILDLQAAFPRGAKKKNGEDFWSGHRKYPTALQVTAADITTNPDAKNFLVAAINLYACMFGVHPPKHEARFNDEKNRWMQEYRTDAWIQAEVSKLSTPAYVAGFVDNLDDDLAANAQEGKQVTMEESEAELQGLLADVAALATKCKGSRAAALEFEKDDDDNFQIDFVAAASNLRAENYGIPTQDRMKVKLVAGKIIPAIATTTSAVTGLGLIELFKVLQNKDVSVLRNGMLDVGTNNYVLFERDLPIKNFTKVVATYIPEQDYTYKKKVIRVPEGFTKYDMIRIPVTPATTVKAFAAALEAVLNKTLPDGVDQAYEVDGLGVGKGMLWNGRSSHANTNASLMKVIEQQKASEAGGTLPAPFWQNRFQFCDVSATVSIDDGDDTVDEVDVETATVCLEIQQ

[3] = biological target: AMP-activated protein kinase, AMPK (Homo sapiens) (UniProt P54646+O43741+P54619+Q9UGJ0+Q9Y478+Q13131+Q9UGI9); test: AMP-dependent Kinase enzyme assay. An in vitro enzyme assay that detects ADP turnover that is directly proportional to AMPK activity. This uses naive AMPK that is activated during the assay with MK-8722; format: functional; conditions: 30 µM
[4] = biological target: Sialic acid-binding Ig-like lectin 9 (Homo sapiens) (UniProt Q9Y336); test: Hs-Siglec9 ALPHAscreen SOP 20170721; conditions: 10 µM
Sequence of Sialic acid-binding Ig-like lectin 9 (Homo sapiens) (Q9Y336 whole entry): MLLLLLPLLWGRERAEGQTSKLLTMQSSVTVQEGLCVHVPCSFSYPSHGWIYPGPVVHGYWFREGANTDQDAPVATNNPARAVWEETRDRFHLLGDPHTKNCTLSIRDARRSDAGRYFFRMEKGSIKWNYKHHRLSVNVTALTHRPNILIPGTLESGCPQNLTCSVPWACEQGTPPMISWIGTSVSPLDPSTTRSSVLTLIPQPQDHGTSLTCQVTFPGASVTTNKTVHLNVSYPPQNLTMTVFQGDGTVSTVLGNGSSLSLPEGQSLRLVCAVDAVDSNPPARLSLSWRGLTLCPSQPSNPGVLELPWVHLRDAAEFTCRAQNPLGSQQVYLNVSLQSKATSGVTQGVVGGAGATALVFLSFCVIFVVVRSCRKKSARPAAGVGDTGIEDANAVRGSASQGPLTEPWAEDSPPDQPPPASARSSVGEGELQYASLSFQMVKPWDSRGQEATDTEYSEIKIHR

Trypanosoma cruzi = test: Trypanosoma cruzi phosphomannomutase and mannose-1-phosphate guanylyltransferase assay; format: functional; conditions: 10 µM
[5] = biological target: T2, Arginase-2, mitochondrial (Homo sapiens) (UniProt P78540); test: in vitro enzyme assay to detect the production of urea directly proportional to the activity of Arginase II; format: functional; conditions: 33.3 µM; note: in the data most compounds retested in dose-response had high values
T2 sequence (whole entry): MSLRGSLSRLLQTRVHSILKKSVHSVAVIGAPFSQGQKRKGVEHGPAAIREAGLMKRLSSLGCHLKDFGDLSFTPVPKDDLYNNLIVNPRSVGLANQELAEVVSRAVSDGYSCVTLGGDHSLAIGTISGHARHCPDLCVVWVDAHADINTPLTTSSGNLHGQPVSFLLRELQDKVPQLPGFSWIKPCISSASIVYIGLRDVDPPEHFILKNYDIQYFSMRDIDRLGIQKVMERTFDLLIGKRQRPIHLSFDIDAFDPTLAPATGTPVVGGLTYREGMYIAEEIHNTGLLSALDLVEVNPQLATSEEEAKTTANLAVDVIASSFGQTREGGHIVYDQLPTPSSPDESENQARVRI

[6] = biological target: T3, Proteasome subunit beta (Trypanosoma cruzi) (UniProt O96673); test: Trypanosoma cruzi proteasome chymotrypsin-like activity (TcProtChymo) assay.; note: in the data most compounds retested in dose-response had high values; format: functional; conditions: 9.37 µM
T3 sequence (whole entry): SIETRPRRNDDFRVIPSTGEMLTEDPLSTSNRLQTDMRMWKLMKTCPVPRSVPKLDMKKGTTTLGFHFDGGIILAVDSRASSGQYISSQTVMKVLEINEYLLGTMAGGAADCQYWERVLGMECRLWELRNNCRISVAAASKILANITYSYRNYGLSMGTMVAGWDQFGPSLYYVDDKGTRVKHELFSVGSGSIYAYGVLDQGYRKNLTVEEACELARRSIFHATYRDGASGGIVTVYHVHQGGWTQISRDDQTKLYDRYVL

Homo sapiens = organism: Homo sapiens; test: To identify inhibition of the IFN signalling (Jak-Stat) pathway via expression of an eGFP reporter gene under the control of an IFN-stimulated response element (ISRE) containing MxA promoter.; format: functional; conditions: 30 µM
[7] = biological target: T4, Tyrosyl-tRNA synthetase, putative (Trypanosoma cruzi (strain CL Brener)) (UniProt Q4DSP6); test: Trypanosoma cruzi tyrosyl tRNA synthetase (TcYRS) _High Tyrosine SOP; format: functional; conditions: 30 µM; note: in the data most compounds retested in dose-response had high values
T4 sequence (whole entry): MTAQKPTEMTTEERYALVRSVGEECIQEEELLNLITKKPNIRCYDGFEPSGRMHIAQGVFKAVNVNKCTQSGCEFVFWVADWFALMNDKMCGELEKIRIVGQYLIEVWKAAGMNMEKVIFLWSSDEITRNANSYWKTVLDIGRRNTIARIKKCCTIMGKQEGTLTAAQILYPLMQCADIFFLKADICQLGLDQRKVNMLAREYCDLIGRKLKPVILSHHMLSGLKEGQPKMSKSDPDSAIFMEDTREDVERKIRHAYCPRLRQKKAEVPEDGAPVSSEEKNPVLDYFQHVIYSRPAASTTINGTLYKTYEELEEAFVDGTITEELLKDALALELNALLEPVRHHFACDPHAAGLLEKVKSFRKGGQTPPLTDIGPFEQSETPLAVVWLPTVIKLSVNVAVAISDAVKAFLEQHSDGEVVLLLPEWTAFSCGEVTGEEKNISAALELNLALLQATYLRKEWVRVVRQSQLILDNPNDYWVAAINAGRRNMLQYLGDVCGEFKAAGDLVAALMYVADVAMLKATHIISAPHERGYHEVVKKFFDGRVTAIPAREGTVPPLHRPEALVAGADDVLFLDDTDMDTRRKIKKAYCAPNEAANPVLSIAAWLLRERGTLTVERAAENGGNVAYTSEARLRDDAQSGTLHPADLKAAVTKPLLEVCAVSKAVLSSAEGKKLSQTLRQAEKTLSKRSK

[8] = biological target: T4, Tyrosyl-tRNA synthetase, putative (Trypanosoma cruzi (strain CL Brener)); test: Trypanosoma cruzi tyrosyl tRNA synthetase (TcYRS) SOP; format: functional; conditions: 30 µM
[9] = biological target: Chromo domain-containing protein 1 (Saccharomyces cerevisiae (strain ATCC 204508 / S288c) (Baker's yeast)) (UniProt P32657); test: ScCHD-1 Enzyme Inhibition Assay; format: functional; conditions: 30 µM; note: in the data most compounds retested in dose-response had high values
Sequence of Chromo domain-containing protein 1 (Saccharomyces cerevisiae (strain ATCC 204508 / S288c) (Baker's yeast)) (P32657 whole entry, the tested form may be a part): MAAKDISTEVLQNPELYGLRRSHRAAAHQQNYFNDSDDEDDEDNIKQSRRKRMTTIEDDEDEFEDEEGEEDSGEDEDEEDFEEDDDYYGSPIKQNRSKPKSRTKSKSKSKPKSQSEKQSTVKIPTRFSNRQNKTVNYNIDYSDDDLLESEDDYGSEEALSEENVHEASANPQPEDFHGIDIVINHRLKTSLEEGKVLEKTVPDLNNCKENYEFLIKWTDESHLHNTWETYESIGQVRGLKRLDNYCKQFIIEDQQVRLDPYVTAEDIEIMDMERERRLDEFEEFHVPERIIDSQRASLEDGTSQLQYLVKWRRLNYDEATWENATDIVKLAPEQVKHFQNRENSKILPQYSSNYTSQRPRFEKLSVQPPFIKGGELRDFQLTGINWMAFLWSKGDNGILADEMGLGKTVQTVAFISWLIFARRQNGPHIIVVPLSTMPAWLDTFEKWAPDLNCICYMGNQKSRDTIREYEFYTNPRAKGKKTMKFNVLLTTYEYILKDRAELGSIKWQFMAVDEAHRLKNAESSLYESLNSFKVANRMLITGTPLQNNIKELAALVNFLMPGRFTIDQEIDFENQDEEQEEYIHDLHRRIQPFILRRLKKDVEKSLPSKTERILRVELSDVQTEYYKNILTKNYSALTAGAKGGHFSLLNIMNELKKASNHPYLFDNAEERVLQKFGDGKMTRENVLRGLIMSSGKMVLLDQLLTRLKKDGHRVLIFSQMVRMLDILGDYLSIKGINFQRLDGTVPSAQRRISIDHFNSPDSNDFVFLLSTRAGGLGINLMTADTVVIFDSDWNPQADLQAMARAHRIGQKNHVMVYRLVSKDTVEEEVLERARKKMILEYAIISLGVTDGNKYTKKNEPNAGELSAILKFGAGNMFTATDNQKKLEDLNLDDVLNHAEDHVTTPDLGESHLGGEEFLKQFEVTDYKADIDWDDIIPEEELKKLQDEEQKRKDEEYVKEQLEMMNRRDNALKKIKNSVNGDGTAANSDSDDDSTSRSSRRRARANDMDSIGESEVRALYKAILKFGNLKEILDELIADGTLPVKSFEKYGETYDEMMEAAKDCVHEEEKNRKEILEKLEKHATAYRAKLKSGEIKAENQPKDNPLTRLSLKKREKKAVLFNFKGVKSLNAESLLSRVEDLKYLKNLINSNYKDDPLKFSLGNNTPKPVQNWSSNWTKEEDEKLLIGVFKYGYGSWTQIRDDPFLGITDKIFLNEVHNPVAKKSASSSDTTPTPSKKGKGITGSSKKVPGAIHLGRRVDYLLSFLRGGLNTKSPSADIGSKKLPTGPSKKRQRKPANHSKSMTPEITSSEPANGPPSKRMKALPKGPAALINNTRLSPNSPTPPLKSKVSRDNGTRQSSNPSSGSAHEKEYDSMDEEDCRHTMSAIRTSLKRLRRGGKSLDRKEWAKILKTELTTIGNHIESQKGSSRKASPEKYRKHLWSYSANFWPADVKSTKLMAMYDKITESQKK

Sequence of Protein translocase subunit SecA (Escherichia coli (strain K12)) (P10408 whole entry): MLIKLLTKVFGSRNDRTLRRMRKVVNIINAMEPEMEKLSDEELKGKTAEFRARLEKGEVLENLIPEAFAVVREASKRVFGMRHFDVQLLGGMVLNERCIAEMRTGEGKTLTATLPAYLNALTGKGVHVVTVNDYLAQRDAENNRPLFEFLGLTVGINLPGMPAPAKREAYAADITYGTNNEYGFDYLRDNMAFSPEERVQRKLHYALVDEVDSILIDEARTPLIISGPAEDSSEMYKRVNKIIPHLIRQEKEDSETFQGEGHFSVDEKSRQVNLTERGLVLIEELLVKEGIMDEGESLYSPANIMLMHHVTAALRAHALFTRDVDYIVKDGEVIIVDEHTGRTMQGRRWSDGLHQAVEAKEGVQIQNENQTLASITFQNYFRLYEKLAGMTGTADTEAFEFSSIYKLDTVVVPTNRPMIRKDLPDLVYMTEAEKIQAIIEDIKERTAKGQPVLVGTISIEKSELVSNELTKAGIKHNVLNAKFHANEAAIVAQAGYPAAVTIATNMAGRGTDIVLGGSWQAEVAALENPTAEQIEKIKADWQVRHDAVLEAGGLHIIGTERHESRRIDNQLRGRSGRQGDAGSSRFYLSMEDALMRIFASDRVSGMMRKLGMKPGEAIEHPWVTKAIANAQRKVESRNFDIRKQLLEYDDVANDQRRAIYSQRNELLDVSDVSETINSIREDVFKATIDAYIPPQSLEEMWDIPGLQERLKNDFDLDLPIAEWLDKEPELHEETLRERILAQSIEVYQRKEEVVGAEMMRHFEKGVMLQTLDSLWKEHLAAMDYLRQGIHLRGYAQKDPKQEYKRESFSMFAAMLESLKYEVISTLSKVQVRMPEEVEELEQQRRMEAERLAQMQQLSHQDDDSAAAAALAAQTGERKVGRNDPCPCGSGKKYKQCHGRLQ

Row | Compound | Percent Effect [1] [%] | Percent Effect [2] [%] | Percent Effect [3] [%] | Percent Effect [4] [%] | Percent Effect (Trypanosoma cruzi) [%] | Percent Effect [5] [%] | Percent Effect [6] [%] | Percent Effect (Homo sapiens) [%] | Percent Effect [7] [%] | Percent Effect [8] [%] | Percent Effect [9] [%]
1 | Cn1cc(CNCCOc2ccc(F)c(F)c2)c(-c2cccnc2)n1 | -6.54 | 5.41 | -6.5 | 20.6 | 1.47 | 0.744 | 5.41 | 7.57 | 4.3 | 8.64 | -3.29
2 | Cc1ccc(N2CC[C@H]3C[C@@H](C(=O)N4CCOCC4)O[C@H]3C2)nn1 | -2.71 | 13.5 | -1.79 | -1.51 | -0.293 | -0.319 | 11.6 | -4.87 | 10.8 | 15.4 | -1.79
3 | O=C(c1cccc(N2CCCC2=O)c1)N1CCCC(n2cncn2)C1 (configuration not stated) | -5.98 | 13.5 | -31.2 | 2.17 | -1.6 | -1.6 | -0.18 | 7.08 | 8.37 | 13.6 | -5.4
4 | NS(=O)(=O)CCNC(=O)c1ccc(-c2ccc(F)cc2)cc1F | -4.5 | 5.2 | 1.86 | 3.08 | -1.08 | 8.28 | 24.5 | 19.2 | -10.8 | 1.24 | -1.11
5 | Cc1ccc2c(c1)CCC21CCN(C(=O)CO)CC1 | -2.81 | 5.2 | -0.185 | 17.2 | 6.79 | -20.7 | 12.8 | 15.4 | 4.3 | 6.17 | -7.19
6 | COCCN1C[C@H]2[C@@H](C1)N(Cc1ccc(C)o1)CC[C@H]2OC | -2.85 | -30.1 | -5.66 | 7.25 | 6.94 | -3.19 | 14.3 | 0.524 | 8.33 | 6.17 | -11.5
7 | O=C(NCCNc1cnccn1)N1CCN(Cc2cccnc2)CC1 | -5.13 | 8.86 | -3.44 | -10.1 | 3.38 | 1.5 | 15.1 | 10.6 | 7.29 | 20.2 | -33.3
8 | CC(C)OCCOCc1cccc(NC(=O)NCCn2ccnc2)c1 | -0.877 | 10.4 | -2.37 | 9.62 | 5.61 | -1.38 | 8.65 | -0.82 | -1.07 | 3.7 | -7.91
9 | CC(=O)N1CCCC1c1nccc(C)n1 (configuration not stated) | -4.82 | 8 | 9.75 | 7.48 | -0.984 | 3.5 | 4.67 | 3.01 | 3.19 | 11.5 | -1.52
10 | O=C1CC(c2ccncc2)C2(CCN(C(=O)c3ccc[nH]3)CC2)N1 (configuration not stated) | -2.27 | 18.9 | -1.68 | -16.4 | 4.01 | -5.41 | 8.86 | 14.6 | 3.24 | 15.4 | -0.00396
11 | COC1COC2(CCN(Cc3ccccc3Cl)CC2)C1 (configuration not stated) | -5.82 | 1.33 | 7.01 | 5.98 | -0.982 | 2.29 | 11.5 | 20.8 | -2.12 | 5.13 | 0.93
12 | COc1ccc(C)cc1CN1CCCC1Cn1nc(C)nc1C (configuration not stated) | -5.51 | -3.8 | -7.49 | 4.01 | 2.97 | -0.645 | 16.6 | 46.5 | 8.33 | 12.7 | -26.7
13 | CSc1ccc(C(CN)N2CCc3sccc3C2)cc1 (configuration not stated) | 0.534 | -15.8 | -4.11 | -9.22 | 3.6 | -5.92 | 6.42 | 39.7 | 17 | 28.6 | 1.73
14 | O=C(c1ccco1)N1CCOCC2(CCN(C3CCOCC3)C2)C1 (configuration not stated) | -0.734 | 1.33 | -1.65 | 3.4 | -7.47 | -2.29 | 7.95 | 2.53 | 0 | 5.13 | -6.06
15 | CCc1nccn1C1CCCN(C(=O)c2cnn(C)c2C2CC2)C1 (configuration not stated) | -5.61 | 8.11 | -0.679 | 1.6 | -6.51 | -4.41 | 6.49 | 23.9 | 3.45 | 6.17 | -2.99
16 | Cc1ccc(CC(=O)N2Cc3nccn3CC(Cn3cccn3)C2)cc1 (configuration not stated) | 0.712 | 8.22 | -7.73 | 14.5 | 3.77 | 2.79 | 11.2 | 17.3 | 4.17 | 16.1 | -6.87
17 | Cc1ccc(C(=O)NC2CCN(C(=O)Nc3ccccn3)CC2)o1 | -3.11 | 10.4 | -3.63 | -17.5 | -7.15 | -2.32 | 6.71 | 9.29 | 2.86 | 14.1 | -18.9
18 | Cc1cnn(C2CCCN(C(=O)CCCOc3cccc(F)c3)C2)c1 (configuration not stated) | -4.89 | -1.27 | 42.4 | 2.93 | 0.513 | 4.52 | 0 | 3.38 | -3.12 | -5.06 | -28.9
19 | COc1cccc(CN(C)C(=O)CN2CCN(c3nccn3C)CC2)c1 | -1.77 | 8 | -12.7 | 7.67 | 3.99 | 14.1 | 20.6 | 1.29 | 10.4 | 21 | -3.45
20 | Cn1cc(-c2csc(CN3CCOCC3)n2)cn1 | 2.9 | 4.17 | -3.9 | 1.67 | 0.0972 | 8.39 | 1.58 | -3.07 | -1.05 | 2.56 | -1.39
21 | Cc1cc2n(n1)CC(CNCc1ccc(-n3cccn3)nc1)CN2 (configuration not stated) | -1.63 | 5.26 | -8.03 | 8.37 | 13.2 | -0.766 | 7.69 | 1.93 | 11.3 | 21.9 | -9.89
22 | FC(F)(F)Cc1noc(CN2CCCC2c2noc(C3CC3)n2)n1 (configuration not stated) | -1.65 | 13.5 | -5.95 | 4.29 | 4.06 | -10.8 | 5.59 | 7.37 | 7.39 | 23.5 | -9.28
